From the supplement of paper PMC10849652
The full data set covers some 7,900 targets. This sample favours those with a hit. About 0.6% of all pairs of compound and target were hits.

compound: Cc1cc(Nc2cc(N3CCN(C)CC3)nc(Sc3ccc(NC(=O)C4CC4)cc3)n2)n[nH]1 [tozasertib]; assay: log2 fold change, soluble protein after heating vs DMSO (PISA); higher = thermal stabilisation; K562 cells, 10 uM, 30 min; active = over 0.2 and 3.5 SD of the protein, either way, in both replicates (recomputed)
Procedure, shortened: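 K562 cells at 2×10^6 cells/mL were treated with 10 μM compound for 30 min. Aliquots were heated for 3 min across 48°C-58°C, pooled, and extracted in PBS with 0.5% NP-40 at 4°C; soluble protein was the supernatant after 21,000xg for 90 min. Soluble protein was quantified by TMTpro 16plex LC-MS/MS with channel sums equalised, and reported as log2 fold change in thermal stability against DMSO controls, with values from duplicates.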

Sequence of UniProt P30519 (P30519 whole entry, looked up): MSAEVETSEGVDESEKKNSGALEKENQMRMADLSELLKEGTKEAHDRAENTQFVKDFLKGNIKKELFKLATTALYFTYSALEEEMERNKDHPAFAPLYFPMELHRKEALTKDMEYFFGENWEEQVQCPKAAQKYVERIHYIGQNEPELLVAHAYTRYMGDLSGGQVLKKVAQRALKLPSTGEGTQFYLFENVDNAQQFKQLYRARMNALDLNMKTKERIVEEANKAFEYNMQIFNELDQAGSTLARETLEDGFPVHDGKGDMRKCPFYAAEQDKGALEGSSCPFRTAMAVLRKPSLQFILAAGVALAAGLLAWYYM
Sequence of UniProt Q92538 (Q92538 whole entry, looked up): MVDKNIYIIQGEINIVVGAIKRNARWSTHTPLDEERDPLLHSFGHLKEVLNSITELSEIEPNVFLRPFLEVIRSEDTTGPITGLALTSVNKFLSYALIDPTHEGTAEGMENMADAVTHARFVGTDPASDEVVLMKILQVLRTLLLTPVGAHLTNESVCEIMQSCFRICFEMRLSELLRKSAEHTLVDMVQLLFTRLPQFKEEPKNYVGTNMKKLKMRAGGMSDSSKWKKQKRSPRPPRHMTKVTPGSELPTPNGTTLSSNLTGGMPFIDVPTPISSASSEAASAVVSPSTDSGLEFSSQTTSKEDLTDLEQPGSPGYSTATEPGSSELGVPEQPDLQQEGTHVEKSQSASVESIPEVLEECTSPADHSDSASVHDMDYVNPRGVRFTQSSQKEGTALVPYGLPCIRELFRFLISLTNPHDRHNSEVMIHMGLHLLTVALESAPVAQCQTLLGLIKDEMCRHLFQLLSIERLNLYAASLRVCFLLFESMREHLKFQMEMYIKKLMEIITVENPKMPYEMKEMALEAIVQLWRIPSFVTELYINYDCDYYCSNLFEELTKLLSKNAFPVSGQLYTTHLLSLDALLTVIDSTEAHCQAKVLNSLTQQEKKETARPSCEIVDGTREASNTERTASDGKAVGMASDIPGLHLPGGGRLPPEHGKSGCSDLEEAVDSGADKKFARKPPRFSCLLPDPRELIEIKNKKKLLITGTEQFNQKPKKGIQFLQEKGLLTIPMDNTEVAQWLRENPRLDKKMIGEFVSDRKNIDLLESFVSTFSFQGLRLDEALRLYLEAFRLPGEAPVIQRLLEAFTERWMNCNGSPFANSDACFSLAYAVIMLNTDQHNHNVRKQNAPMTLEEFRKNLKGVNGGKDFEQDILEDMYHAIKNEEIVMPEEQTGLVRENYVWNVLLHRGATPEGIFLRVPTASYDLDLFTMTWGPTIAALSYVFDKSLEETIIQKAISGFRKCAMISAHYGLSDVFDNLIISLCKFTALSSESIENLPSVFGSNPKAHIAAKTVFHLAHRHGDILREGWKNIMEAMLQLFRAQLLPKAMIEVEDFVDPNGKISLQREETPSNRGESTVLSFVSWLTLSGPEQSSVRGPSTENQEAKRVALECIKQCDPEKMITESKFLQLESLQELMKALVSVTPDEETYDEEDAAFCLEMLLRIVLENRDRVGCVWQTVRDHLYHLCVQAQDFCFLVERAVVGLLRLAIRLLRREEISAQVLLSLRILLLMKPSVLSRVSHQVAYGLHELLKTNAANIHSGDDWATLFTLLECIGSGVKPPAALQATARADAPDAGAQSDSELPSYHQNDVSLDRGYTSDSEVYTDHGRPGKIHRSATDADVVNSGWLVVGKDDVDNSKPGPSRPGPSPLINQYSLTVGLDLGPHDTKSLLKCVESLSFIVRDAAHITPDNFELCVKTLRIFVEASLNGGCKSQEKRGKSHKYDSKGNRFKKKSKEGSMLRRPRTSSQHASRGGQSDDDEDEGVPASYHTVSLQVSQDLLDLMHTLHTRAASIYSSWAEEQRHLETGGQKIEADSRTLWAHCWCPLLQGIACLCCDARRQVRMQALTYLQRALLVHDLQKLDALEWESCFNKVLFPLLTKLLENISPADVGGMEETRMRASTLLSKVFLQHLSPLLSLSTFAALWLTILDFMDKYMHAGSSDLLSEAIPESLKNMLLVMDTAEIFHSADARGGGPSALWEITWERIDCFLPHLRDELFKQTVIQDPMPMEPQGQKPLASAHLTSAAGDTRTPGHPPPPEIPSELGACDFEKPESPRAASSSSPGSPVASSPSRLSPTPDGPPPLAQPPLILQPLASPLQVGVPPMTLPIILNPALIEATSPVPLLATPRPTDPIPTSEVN
Sequence of UniProt O94925 (O94925 whole entry, looked up): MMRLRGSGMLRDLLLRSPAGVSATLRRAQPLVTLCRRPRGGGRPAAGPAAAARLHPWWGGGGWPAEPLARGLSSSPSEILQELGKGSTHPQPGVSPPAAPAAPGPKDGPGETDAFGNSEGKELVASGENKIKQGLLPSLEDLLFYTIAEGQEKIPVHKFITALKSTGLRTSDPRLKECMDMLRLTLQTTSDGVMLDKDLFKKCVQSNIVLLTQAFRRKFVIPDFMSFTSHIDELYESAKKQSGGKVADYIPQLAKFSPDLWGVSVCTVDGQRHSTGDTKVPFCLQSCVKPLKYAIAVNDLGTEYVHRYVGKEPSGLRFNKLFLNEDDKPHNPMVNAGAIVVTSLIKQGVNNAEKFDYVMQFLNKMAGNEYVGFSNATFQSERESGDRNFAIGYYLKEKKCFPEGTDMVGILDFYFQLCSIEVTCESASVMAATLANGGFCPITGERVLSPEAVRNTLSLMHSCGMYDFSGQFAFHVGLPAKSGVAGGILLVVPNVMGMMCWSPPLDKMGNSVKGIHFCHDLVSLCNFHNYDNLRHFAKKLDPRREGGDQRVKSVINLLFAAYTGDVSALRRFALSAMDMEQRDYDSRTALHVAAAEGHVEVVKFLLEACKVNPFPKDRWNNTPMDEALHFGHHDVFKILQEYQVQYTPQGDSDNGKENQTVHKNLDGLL
Sequence of UniProt Q92522 (Q92522 whole entry, looked up): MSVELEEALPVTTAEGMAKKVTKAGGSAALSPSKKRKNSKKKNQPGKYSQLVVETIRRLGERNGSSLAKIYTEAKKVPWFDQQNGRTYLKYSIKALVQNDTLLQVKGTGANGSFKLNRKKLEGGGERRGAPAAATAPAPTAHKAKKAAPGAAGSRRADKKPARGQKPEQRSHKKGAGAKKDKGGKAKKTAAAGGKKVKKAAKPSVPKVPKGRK
Sequence of UniProt P29083 (P29083 whole entry, looked up): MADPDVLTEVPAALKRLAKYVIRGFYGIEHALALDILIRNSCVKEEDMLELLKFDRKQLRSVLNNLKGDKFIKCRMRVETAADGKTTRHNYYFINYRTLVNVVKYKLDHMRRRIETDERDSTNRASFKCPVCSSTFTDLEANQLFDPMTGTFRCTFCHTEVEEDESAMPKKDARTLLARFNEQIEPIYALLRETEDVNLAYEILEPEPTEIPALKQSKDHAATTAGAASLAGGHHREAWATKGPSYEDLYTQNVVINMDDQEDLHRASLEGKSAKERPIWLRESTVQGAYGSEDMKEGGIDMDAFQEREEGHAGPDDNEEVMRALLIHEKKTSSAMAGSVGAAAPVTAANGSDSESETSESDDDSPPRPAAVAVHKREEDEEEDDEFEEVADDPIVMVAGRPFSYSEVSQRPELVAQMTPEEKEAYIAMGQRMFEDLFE
Sequence of UniProt Q9BUP3 (Q9BUP3 whole entry, looked up): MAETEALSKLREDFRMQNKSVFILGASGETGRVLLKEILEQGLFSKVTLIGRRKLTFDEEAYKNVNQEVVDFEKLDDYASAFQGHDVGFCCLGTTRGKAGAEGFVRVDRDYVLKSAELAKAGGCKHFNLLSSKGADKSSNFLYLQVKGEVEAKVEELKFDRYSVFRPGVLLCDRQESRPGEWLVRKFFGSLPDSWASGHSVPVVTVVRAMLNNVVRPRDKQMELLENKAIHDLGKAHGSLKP
Sequence of UniProt O00291 (O00291 whole entry, looked up): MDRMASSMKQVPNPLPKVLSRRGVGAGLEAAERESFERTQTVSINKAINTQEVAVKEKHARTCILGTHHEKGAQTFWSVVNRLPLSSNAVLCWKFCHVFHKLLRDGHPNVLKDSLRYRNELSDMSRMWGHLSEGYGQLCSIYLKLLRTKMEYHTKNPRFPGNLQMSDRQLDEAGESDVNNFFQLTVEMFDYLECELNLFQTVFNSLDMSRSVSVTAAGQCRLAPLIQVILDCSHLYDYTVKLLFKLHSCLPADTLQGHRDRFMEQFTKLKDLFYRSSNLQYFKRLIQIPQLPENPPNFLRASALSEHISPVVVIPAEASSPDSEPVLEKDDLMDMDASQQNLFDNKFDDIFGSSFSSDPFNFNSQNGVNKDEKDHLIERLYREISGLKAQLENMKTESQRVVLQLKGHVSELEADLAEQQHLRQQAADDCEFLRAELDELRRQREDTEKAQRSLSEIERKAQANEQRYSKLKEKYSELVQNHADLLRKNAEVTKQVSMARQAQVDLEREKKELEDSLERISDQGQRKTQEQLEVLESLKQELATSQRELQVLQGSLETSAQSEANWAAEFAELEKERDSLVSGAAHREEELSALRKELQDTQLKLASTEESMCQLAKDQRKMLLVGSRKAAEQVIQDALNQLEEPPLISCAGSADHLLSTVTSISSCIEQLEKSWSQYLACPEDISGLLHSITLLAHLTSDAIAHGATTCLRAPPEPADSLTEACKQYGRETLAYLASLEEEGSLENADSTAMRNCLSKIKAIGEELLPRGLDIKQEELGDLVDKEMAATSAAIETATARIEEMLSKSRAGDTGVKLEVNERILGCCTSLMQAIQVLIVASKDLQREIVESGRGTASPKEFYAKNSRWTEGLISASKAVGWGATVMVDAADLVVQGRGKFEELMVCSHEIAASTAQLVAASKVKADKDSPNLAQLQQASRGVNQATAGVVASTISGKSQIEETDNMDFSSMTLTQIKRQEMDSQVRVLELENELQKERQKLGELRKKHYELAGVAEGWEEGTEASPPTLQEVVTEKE

log2 fold change, inactive:
HTATIP2 isoform 3 (UniProt Q9BUP3) 0.013, FBXO3 (UniProt Q9UK99) -0.046, HMOX2 (UniProt P30519) -0.007, GLS isoform 3 (UniProt O94925) 0.014, H1FX (UniProt Q92522) 0.029, GBF1 (UniProt Q92538) 0.039, GTF2E1 (UniProt P29083) 0.046, GLCCI1 (UniProt Q86VQ1) 0.009, FNTA (UniProt P49354) -0.017, HIP1 (UniProt O00291) -0.086, HIST2H3A (UniProt Q71DI3) 0.106, GCC2 (UniProt Q8IWJ2) 0.113
